# The list is not random: actives were taken first. Their share in the collection is about 1.9%.
# RXFP1 antagonist – RXFP1 (human) relaxin receptor antagonism; activity change, negative = inhibition, % at 57.5 µM; 350,000 compounds, 0.59% hits; AID 1259400; HEK293-RXFP1, relaxin-stimulated cAMP HTRF, 30 min; stronger effect = lower value;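 active means activity change of -60% or lower, but not beyond a set lower limit; inconclusive means change between -60% and -40%, or beyond the set limit; inactive means change above -40%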; further: on the % scale 0 is the no-effect control and ±100 the full control effect
# Target sequence (Q9HBX9 whole entry, looked up): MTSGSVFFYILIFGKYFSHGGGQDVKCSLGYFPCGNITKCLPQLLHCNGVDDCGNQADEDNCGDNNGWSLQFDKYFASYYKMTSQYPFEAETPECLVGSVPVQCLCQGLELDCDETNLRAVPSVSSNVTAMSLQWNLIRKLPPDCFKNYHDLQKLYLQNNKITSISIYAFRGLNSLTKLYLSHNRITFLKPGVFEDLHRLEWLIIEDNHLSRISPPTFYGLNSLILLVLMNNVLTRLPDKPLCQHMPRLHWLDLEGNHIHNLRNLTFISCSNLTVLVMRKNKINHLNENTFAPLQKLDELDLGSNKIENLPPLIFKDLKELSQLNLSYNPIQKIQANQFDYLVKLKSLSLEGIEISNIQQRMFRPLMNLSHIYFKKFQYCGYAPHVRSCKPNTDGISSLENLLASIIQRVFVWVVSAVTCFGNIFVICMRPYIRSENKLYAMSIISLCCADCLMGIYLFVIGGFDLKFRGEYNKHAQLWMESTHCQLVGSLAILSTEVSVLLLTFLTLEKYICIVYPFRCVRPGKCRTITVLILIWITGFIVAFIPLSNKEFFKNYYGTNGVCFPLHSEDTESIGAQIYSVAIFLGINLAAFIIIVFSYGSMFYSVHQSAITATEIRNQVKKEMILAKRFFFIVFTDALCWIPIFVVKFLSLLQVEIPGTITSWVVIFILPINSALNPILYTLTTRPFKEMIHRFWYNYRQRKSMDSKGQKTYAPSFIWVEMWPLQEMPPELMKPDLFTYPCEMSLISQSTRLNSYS
# NPSR antagonist – blocks cAMP signaling of the human neuropeptide S receptor; Q6W5P4; CHO-NPSR cells, cAMP TR-FRET, antagonist mode; Potency, µM (doses to about 38.3 µM), without a hit: at the highest dose activity change, negative = inhibition, hits mostly inhibitors; 220,000 compounds, 1% hits; AID 1461; further: potency means the concentration at half of the fitted maximal effect; on the % scale 0 is the no-effect control and ±100 the full control effect; nearly all actives have a fitted effect of over 50% in size
# IL2 activator – IL-2 activation. IL-2 activation reporter assay, cell-based qHTS; stimulated with anti-CD3/CD4/CD28 beads; in transgenic mouse T cells. activation, % (series mostly up to about 46 µM). 360,000 compounds, 0.065% hits. AID 652025; in the data active means activation above about 50%; inconclusive means mostly about 30% to 49%; further: 0% is about no effect
#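 Readout: EGFP and DsRed signals by fluorescent plate cytometry. Unstimulated transgenic mouse T cells received compound 60 min before antibody-bead stimulation, then incubated 18 h at 37 degrees C.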
# Giardia kill – kills Giardia lamblia | Giardia lamblia trophozoite viability | activity change, % at 7.66 µM, hits read low | 340,000 compounds, 0.15% hits | AID 540267; in the data active means activity change below about -80%; inconclusive means between about -30% and that limit;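 further: parasites exposed to compound for two days anaerobically before the ATP read; on the % scale 0 is the no-effect control and ±100 the full control effect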
#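 Trophozoite viability was measured as ATP-dependent luminescence, read 15-30 min after reagent addition. Before that, parasites at 100 cells/well were exposed to compounds for 48 h, anaerobically, at 37 deg C.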
# BRCA1 expr act – increases BRCA1 expression | MCF7-BRCA1-FFLuc reporter, luminescence, 48 h; response scale: scaled: vehicle 0%, 10 µM genistein 100% | Potency, µM (titrated, usually from 46.1 µM), for inactives: at the top dose activation, most hits filed as activators | 380,000 compounds, 1.1% hits; further: potency means the concentration at half of the fitted maximal effect; nearly all actives have a fitted effect of over 80% in size
#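 First, MCF7-BRCA1-FFLuc cells (2000/well) attach for 2 h; next, compounds are pin-added and incubated 48 h at 37 °C; finally, luciferase reagent is added and luminescence read after 15 min.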
# RXFP1 ag – activates the human relaxin receptor RXFP1. 370,000 compounds, 0.3% hits. Potency, µM (titrated, usually from 57.5 µM), inactives show at the highest dose activation, actives largely listed as activators. HEK293T-RXFP1 cAMP TR-FRET, 30 min; response scale: percent of porcine relaxin response, buffer zero; further: potency means the concentration at half of the fitted maximal effect; on the % scale 0 is the no-effect control and ±100 the full control effect; nearly all actives have a fitted effect of over 60% in size
#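 HEK293T cells stably expressing RXFP1 were pretreated with the PDE4 inhibitor Ro 20174, exposed to compounds for 30 min at 37C, lysed, and cAMP was read by TR-FRET. Data normalized to buffer (basal) and 29 nM porcine relaxin (100%).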
# * marks the source's active call; other numbers are inactive results; u = inconclusive; x = not tested or not shown; ! = not confirmed by another sample; [ ] = another dose, or the depositor's remark. Unless noted, the call rests on the fitted dose curve; in most records, active means well fitted curve in the direction sought with a large enough effect; inconclusive means small, poorly fitted or top-dose-only effect, or another doubt; inactive means no such curve, though single readings can be large; an effect the other way counts as inactive or inconclusive.
SMILES,RXFP1 antagonist,NPSR antagonist,IL2 activator,Giardia kill,BRCA1 expr act,RXFP1 ag
Cc1cccc(-c2nc3cc([N+](=O)[O-])ccc3o2)c1,-7,-10%,-1,0,2.5µM*,-1%
Cc1ccc2c(=O)c(C(=O)NCc3cccs3)c[nH]c2c1,-12,-18%[46.1 µM],-2,-4,11µM*,-1%
COc1ccc2cc(-c3ccccc3)c(=O)oc2c1,37,x,-1,-17,u,17%
COc1ccccc1/C=C/c1ccnc2ccccc12,x,x,x,x,0%,x
O=C(CNc1ccccc1)N/N=C/c1ccc2c(c1)OCO2,-5,5%,1,-24,23%,1%
CCCc1cc(-c2[nH]ncc2-c2ccc3c(c2)OCCCO3)c(O)cc1O,-76*,u,-1,-10,-51%,-1%
COc1ccc(/C=C2\C=Cc3ccccc32)cc1OC,x,x,x,x,77%,x
CCOc1ccc(/C=C/C(=O)Oc2ccc(OC)cc2)cc1,-15,x,0,3,-5%,2%
COc1ccc(C(=O)CC(=O)c2ccccc2O)cc1OC,16,-5%,0,-9,13µM*,0%
CC(C)(C)c1ccc2c(c1)OC(C(=O)N/N=C/c1ccc([N+](=O)[O-])o1)CO2 (stereo not given),u,3%[7.67 µM],-1,-98*,48%,-3%
O=C1/C(=C\c2ccc3ccccc3c2)CCCc2ccccc21,-10,-11%[46.1 µM],0,-19,9%,1%
CC(C)C(=O)Nc1nnc(NC(=S)Nc2ccccc2)s1,-38,-28%,-5,-3,10µM*,2%
CCCC(=O)NC(c1ccc(Cl)cc1Cl)c1ccc2cccnc2c1O (stereo not given),-62*,x,1,-9,-74%,2%
COc1ccc2sc(NC(=O)CC(C)C)nc2c1,-5,-26%[46.1 µM],-2,-12,5.6µM*,1%
CCOC(=O)c1cnc(-n2nc(C)cc2C)nc1NC1CCCC1,-25,1.3µM*,-6,13,-3%,-2%
Nc1c(C(=O)N2CCCC2)sc2nc(-c3ccccc3)ccc12,45,25%,1,-17,5.6µM*,28%
Cc1ccnc(SCC(=O)c2cc3ccccc3o2)n1,-9,4%,-1,-6,8.9µM*,6%
CCC(C)Nc1ccc(NC(C)CC)cc1 (stereo not given),x,x,0,-101*!,-18%,-3%
CC(=O)c1ccccc1NC(=O)CN1C(=O)CS/C1=C\c1nc(-c2ccc(C)cc2)cs1,-1,-12%,2,-8,2%,0%
Cc1ccc(Nc2nnc(-c3ccc(C)c(S(=O)(=O)N4CCOCC4)c3)c3ccccc23)c(C)c1,8,x,x,x,x,-1%
Clc1ccccc1/C=C/c1nc(-c2cccnc2)no1,4,10%,-3,-12,u,0%
O=S(=O)(Nc1cccc2ccccc12)c1ccc2ccccc2c1,x,x,x,-19,-35%,x
Nc1ccc(NC(=O)NC2CCCCC2)cc1[N+](=O)[O-],-8,15%,-1,5,4µM*,-4%
Clc1ccccc1OCCN1CCCCC1,-9,-7%[46.1 µM],1,2,-2%,-1%
COc1cc(C2Nc3c(F)cccc3C3C=CCC32)cc(Br)c1OC (stereo not given),-65*,-17%,1,8,-39%,-2%
SMILES,RXFP1 antagonist,NPSR antagonist,IL2 activator,Giardia kill,BRCA1 expr act,RXFP1 ag
Cc1ccn2c(Nc3c(C)cccc3C)c(-c3ccc(Cl)s3)nc2c1,-9,x,x,x,x,0%
Cc1ccc(C(=O)N(CCCN(C)C)c2nc3ccc(Cl)cc3s2)cc1C,-100*,-46%,2,22,-61%,0%
O=[N+]([O-])c1cccc(CN2C(COCc3ccccc3)CCC=CS2(=O)=O)c1 (stereo not given),x,x,x,-16,x,x
CCCCOc1cccc(C2/C(=C(\O)c3ccc4c(c3)OCCO4)C(=O)C(=O)N2CCN2CCOCC2)c1 (stereo not given),2,x,0,u,9%,25µM*
COc1ccc(/C=C2\CC/C(=C\c3ccc(OC)c(OC)c3)C2=O)cc1OC,-14,-18%,-2,-15,-44%,0%
S=C(Nc1cccc(Cl)c1)N(CCCN1CCCC1)Cc1cccn1Cc1ccc(Cl)cc1,-20,10µM*,0,-5,-96%,-2%

# High-throughput results from PubChem.
